From PubChem BioAssay (Tox21)
Records with an inconclusive call do not appear. Active and inactive are the calls of the source. Unless noted, the call rests on the fitted dose curve.

Molecular target: Peroxisome proliferator-activated receptor gamma (Homo sapiens) (UniProt P37231)
Test: qHTS assay to identify small molecule antagonists of the peroxisome proliferator-activated receptor gamma (PPARg) signaling pathway (AID 743191); further: nearly all actives have a fitted effect of over 30% in size; further: potency means the concentration at half of the fitted maximal effect
Conditions: HEK293H PPARg-UAS-bla, beta-lactamase ratio, antagonist, 17 h; series mostly up to 62.6 µM; ratio activity, negative = inhibition: at the top concentration
How it was run: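 GeneBLAzer PPARg UAS-bla HEK293H cells carrying a UAS-driven beta-lactamase reporter were plated at 3000 cells/well, preincubated 5 h at 37C, then given compound for 17 h at 37C; LiveBLAzer B/G FRET substrate was read after 1 h at room temperature.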
On the % scale 0 is the no-effect control and ±100 the full control effect.

Peroxisome proliferator-activated receptor gamma (Homo sapiens), sequence (P37231 whole entry, looked up): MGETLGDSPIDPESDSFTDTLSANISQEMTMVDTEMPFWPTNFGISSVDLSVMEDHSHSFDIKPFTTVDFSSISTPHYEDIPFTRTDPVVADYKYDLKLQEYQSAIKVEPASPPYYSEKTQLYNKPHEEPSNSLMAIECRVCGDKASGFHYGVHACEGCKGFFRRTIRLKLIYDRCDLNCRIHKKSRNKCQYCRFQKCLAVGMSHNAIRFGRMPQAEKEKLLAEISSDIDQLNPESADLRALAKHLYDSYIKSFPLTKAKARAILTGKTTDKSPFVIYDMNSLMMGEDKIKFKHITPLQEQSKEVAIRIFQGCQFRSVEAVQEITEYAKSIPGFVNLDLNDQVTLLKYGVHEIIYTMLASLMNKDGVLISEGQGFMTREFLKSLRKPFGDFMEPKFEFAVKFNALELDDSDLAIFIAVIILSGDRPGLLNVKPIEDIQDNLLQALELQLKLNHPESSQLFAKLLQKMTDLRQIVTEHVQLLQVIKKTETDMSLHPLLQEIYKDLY

Row | Structure (SMILES) | ratio activity, negative = inhibition | Potency
1 | CC(CN)CCCN (stereo not drawn) | 14.3% (inactive) | 
2 | CCN(CCO)CCCC(C)Nc1ccnc2cc(Cl)ccc12 (stereo not drawn) | -5.98% [at 5.95 µM] (inactive) | 
3 | CC(C)(C)c1cc(CO)cc(C(C)(C)C)c1O | -14.6% [at 81.1 µM] (inactive) | 
4 | CC(=O)O[C@H]1C[C@@H]2CC[C@@H]3[C@H](CC[C@@]4(C)[C@H]3C[C@H]([N+]3(C)CCCCC3)[C@@H]4OC(C)=O)[C@@]2(C)C[C@@H]1N1CCCCC1 | -0.137% (inactive) | 
5 | CC(C)CCCC(C)CCO (stereo not drawn) | 0.238% (inactive) | 
6 | CC(=O)NCCCS(=O)(=O)O | 2.49% [at 29.1 µM] (inactive) | 
7 | CCCCC(CC)(CO)CO | 4.7% (inactive) | 
8 | N#CCCNCCC#N | -13.6% [at 81.1 µM] (inactive) | 
9 | CCCCOC(=O)c1ccccc1C(=O)OCC(CC)CCCC (stereo not drawn) | -11% (inactive) | 
10 | CCOc1ccc2[nH]cc(C(=O)NCc3ccccc3)c(=O)c2n1 | 2.76% (inactive) | 
11 | CC(=O)Nc1ccc(/C=N/NC(N)=S)cc1 | 3.2% (inactive) | 
12 | CCCCCCCCC(CO)CCCCCC (stereo not drawn) | 21.9% (inactive) | 
13 | CCCC[C@H]1CN(CC2CCOCC2)C(=O)OC12CCN(C1(C)CCN(C(=O)c3c(C)ncnc3C)CC1)CC2 | 7.06% (inactive) | 
14 | CCCCOC(O)CC (stereo not drawn) | 5.4% (inactive) | 
15 | O=C1CCCCCO1 | 1.93% [at 81.1 µM] (inactive) | 
16 | CC(=O)OCCc1ccccc1 | -11% (inactive) | 
17 | CCCCc1cc2ccccc2c(OCCN(C)C)n1 | -26.5% (inactive) | 
18 | O=c1[nH]cnc2ccccc12 | 1.72% [at 81.1 µM] (inactive) | 
19 | CN1CCC[C@@H]1c1cccnc1 | -0.244% (inactive) | 
20 | COCCOCCOCCOCCOC | 1.99% (inactive) | 

Row | Structure (SMILES) | ratio activity, negative = inhibition | Potency
21 | CC(C)c1ccccc1C(C)C | -1.31% (inactive) | 
22 | N#CCc1cccc(C(F)(F)F)c1 | 0.266% (inactive) | 
23 | Nc1nc(N)c(-c2ccccc2)s1 | 0.574% (inactive) | 
24 | CNS(=O)(=O)Cc1ccc2[nH]cc(CCN(C)C)c2c1 | 13% (inactive) | 
25 | O=C(O)C1CCC(C(=O)O)CC1 (stereo not drawn) | -0.347% (inactive) | 
26 | C=C(C)C(=O)OC(C)C | 0.728% (inactive) | 
27 | COC(Cc1ccccc1)OC | -7.49% (inactive) | 
28 | O=C(O)/C=C/c1cnc[nH]1 | -11% (inactive) | 
29 | CCN1CCC[C@H]1CNC(=O)c1c(OC)ccc(Br)c1OC | 2.99% (inactive) | 
30 | N[C@H]1C(O)O[C@H](CO)[C@H](O)[C@@H]1O (stereo partly drawn) | 1.54% (inactive) | 
31 | CC(C)(C)c1cc(CCC(=O)OCC(COC(=O)CCc2cc(C(C)(C)C)c(O)c(C(C)(C)C)c2)(COC(=O)CCc2cc(C(C)(C)C)c(O)c(C(C)(C)C)c2)COC(=O)CCc2cc(C(C)(C)C)c(O)c(C(C)(C)C)c2)cc(C(C)(C)C)c1O | 4.55% [at 29.1 µM] (inactive) | 
32 | CCOC(=O)CC(=O)c1cc(F)c(Cl)nc1Cl | -20.7% [at 81.1 µM] (inactive) | 
33 | CCN(CC)C(C)=O | 1.47% [at 81.1 µM] (inactive) | 
34 | C=CCCCCCC | 9.05% (inactive) | 
35 | COC(=O)C(C)=O | -15.9% [at 81.1 µM] (inactive) | 
36 | Oc1ccc(Sc2ccc(O)cc2)cc1 |  | 16.2 µM (active)
37 | C=C(C)C(=O)OCCOc1ccccc1 | 5.36% (inactive) | 
38 | Cc1cccc(OCCOc2cccc(C)c2)c1 | -0.212% [at 81.1 µM] (inactive) | 
39 | CC(C)NCC(O)COc1ccc(CC(N)=O)cc1 (stereo not drawn) | -4.39% (inactive) | 

Tested on: not listed separately
Test: qHTS assay to identify small molecule antagonists of the peroxisome proliferator-activated receptor gamma (PPARg) signaling pathway - cell viability counter screen (AID 743194; active means well fitted cell-killing curve with a large enough effect in the repeat runs; further: nearly all actives have a fitted effect of over 55% in size)
Conditions: PPARg-bla HEK293H viability, CellTiter-Glo luminescence, 17 h, co-treated with 50 nM rosiglitazone; series mostly up to 62.6 µM; activity change, negative = cytotoxicity: at the top concentration
How it was run: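 PPARg-UAS-bla HEK293H cells were plated, rested 5 h at 37 C, then treated with compounds plus rosiglitazone (50 nM final) for 17 h at 37 C; viability was then read by CellTiter-Glo luminescence after 30 min at room temperature.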

Row | Structure (SMILES) | activity change, negative = cytotoxicity
40 | CC(CN)CCCN (stereo not drawn) | -5.6% (inactive)
41 | CCN(CCO)CCCC(C)Nc1ccnc2cc(Cl)ccc12 (stereo not drawn) | 0.825% [at 5.95 µM] (inactive)
42 | CC(C)(C)c1cc(CO)cc(C(C)(C)C)c1O | 3.03% [at 81.1 µM] (inactive)
43 | CC(=O)O[C@H]1C[C@@H]2CC[C@@H]3[C@H](CC[C@@]4(C)[C@H]3C[C@H]([N+]3(C)CCCCC3)[C@@H]4OC(C)=O)[C@@]2(C)C[C@@H]1N1CCCCC1 | -10.5% (inactive)
44 | CC(C)CCCC(C)CCO (stereo not drawn) | 15.7% (inactive)
45 | CC(=O)NCCCS(=O)(=O)O | 7.11% [at 29.1 µM] (inactive)
46 | CCCCC(CC)(CO)CO | 16.2% (inactive)
47 | N#CCCNCCC#N | -15.9% [at 81.1 µM] (inactive)
48 | CCCCOC(=O)c1ccccc1C(=O)OCC(CC)CCCC (stereo not drawn) | 4.21% (inactive)
49 | CCOc1ccc2[nH]cc(C(=O)NCc3ccccc3)c(=O)c2n1 | 25.5% (inactive)
50 | CC(=O)Nc1ccc(/C=N/NC(N)=S)cc1 | 0.672% (inactive)
51 | CCCCCCCCC(CO)CCCCCC (stereo not drawn) | 16.8% (inactive)
52 | CCCC[C@H]1CN(CC2CCOCC2)C(=O)OC12CCN(C1(C)CCN(C(=O)c3c(C)ncnc3C)CC1)CC2 | 4.17% (inactive)
53 | CCCCOC(O)CC (stereo not drawn) | 4.56% (inactive)
54 | O=C1CCCCCO1 | 0.504% [at 81.1 µM] (inactive)
55 | CC(=O)OCCc1ccccc1 | -27% (inactive)
56 | CCCCc1cc2ccccc2c(OCCN(C)C)n1 | -19.5% (inactive)
57 | O=c1[nH]cnc2ccccc12 | 11.7% [at 81.1 µM] (inactive)
58 | CN1CCC[C@@H]1c1cccnc1 | 7.55% (inactive)
59 | COCCOCCOCCOCCOC | 6.79% (inactive)

Row | Structure (SMILES) | activity change, negative = cytotoxicity
60 | CC(C)c1ccccc1C(C)C | 1.54% (inactive)
61 | N#CCc1cccc(C(F)(F)F)c1 | -0.899% (inactive)
62 | Nc1nc(N)c(-c2ccccc2)s1 | -8.82% (inactive)
63 | CNS(=O)(=O)Cc1ccc2[nH]cc(CCN(C)C)c2c1 | 1.67% (inactive)
64 | O=C(O)C1CCC(C(=O)O)CC1 (stereo not drawn) | 16.5% (inactive)
65 | C=C(C)C(=O)OC(C)C | 3.8% (inactive)
66 | COC(Cc1ccccc1)OC | 17.3% (inactive)
67 | O=C(O)/C=C/c1cnc[nH]1 | 6.95% (inactive)
68 | CCN1CCC[C@H]1CNC(=O)c1c(OC)ccc(Br)c1OC | 7.67% (inactive)
69 | N[C@H]1C(O)O[C@H](CO)[C@H](O)[C@@H]1O (stereo partly drawn) | 9.04% (inactive)
70 | CC(C)(C)c1cc(CCC(=O)OCC(COC(=O)CCc2cc(C(C)(C)C)c(O)c(C(C)(C)C)c2)(COC(=O)CCc2cc(C(C)(C)C)c(O)c(C(C)(C)C)c2)COC(=O)CCc2cc(C(C)(C)C)c(O)c(C(C)(C)C)c2)cc(C(C)(C)C)c1O | -1.93% [at 29.1 µM] (inactive)
71 | CCOC(=O)CC(=O)c1cc(F)c(Cl)nc1Cl | -13.4% [at 81.1 µM] (inactive)
72 | CCN(CC)C(C)=O | 13.4% [at 81.1 µM] (inactive)
73 | C=CCCCCCC | 6.06% (inactive)
74 | COC(=O)C(C)=O | -6.33% [at 81.1 µM] (inactive)
75 | Oc1ccc(Sc2ccc(O)cc2)cc1 | -22% (inactive)
76 | C=C(C)C(=O)OCCOc1ccccc1 | 20.3% (inactive)
77 | Cc1cccc(OCCOc2cccc(C)c2)c1 | 5.9% [at 81.1 µM] (inactive)
78 | CC(C)NCC(O)COc1ccc(CC(N)=O)cc1 (stereo not drawn) | 13.9% (inactive)
